IL1B secr inh: blocks inflammasome-driven IL-1 beta release; activity change, % at 57.5 µM; THP-1 LPS/ATP IL-1B secretion, AlphaLISA, 16 h; hits give low values; 4.7% of 360,000 active; AID 743279; in the data active = activity change below about -50%; inconclusive = mostly about -30% to -49%; also: % is scaled to controls: 0 for no effect and ±100 for the full control effect
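Secreted IL-1B measured by AlphaLISA bead assay after 16 h compound exposure of THP-1 cells; compounds (final up to 57.5 uM) added 1 h before LPS (250 ng/mL) and ATP (1.25 mM) stimulation; lower signal means less secretion.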
PINK1 modulator: modulators of PINK1 expression; PINK1 immunofluorescence, high-content cytometry, 24 h; Potency, µM (series often up to 76.6 µM), for the others: top-dose activation (PINK1 increase), most hits filed as activators; 0.2% of 410,000 active; AID 624263; active = well fitted activation curve with a large enough effect; inconclusive = small, poorly fitted or top-dose-only effect; cell line not stated here; also: potency is read from the fitted curve at half-maximal effect; % of control where 0% means no effect; nearly all actives have a fitted effect of over 65% in size
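A stable cell line was treated with compounds at 5 concentrations for 24 hours, with CCCP as control. PINK1 levels and mitochondrial localization were measured by immunofluorescence with mitochondrial, cell and nuclear markers after fixation, read by laser-scanning cytometry.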
ATXN2 expr inh: ATXN2 expression inhibition. HEK-293 ATXN2-luciferase reporter, luminescence, 24 h. Potency, µM (titrated, usually from 57 µM), for inactives: at the top dose activity change, negative = inhibition, actives largely listed as inhibitors. 0.72% of 360,000 active. AID 1745845; also: potency is read from the fitted curve at half-maximal effect; % is scaled to controls: 0 for no effect and ±100 for the full control effect; nearly all actives have a fitted effect of over 55% in size
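ATXN2-luciferase reporter cells (luciferase flanked by upstream and downstream ATXN2 gene portions) were treated 24 h at 37 °C with compounds at up to 57 uM. SteadyGlo luminescence gave expression; GF-AFC fluorescence gave viability.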
SW480 rereplic: DNA re-replication induction in SW480 cells | SW480 DNA re-replication, Hoechst DNA content imaging, 48 h | Potency, µM (top dose mostly 46.1 µM), for the others: at the highest dose re-replication activation, actives largely listed as activators | 1.8% of 340,000 active; also: potency is read from the fitted curve at half-maximal effect; % of control where 0% means no effect; nearly all actives have a fitted effect of over 55% in size
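250 cells/well; 23 nL cpd via pin tool; 48 hr, 37 C, 5% CO2; Hoechst 40 min; imager read of total nuclear intensity, ex 405/em 500-530 nm.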
MCF10A rerep: inducers of DNA re-replication in MCF 10A breast cells; MCF 10A DNA re-replication, Hoechst nuclear intensity, 48 h; Potency, µM (series often up to 46.1 µM), for inactives: at the top dose activity, positive = re-replication, hits mostly activators; 2.9% of 350,000 active; AID 624296; also: potency is read from the fitted curve at half-maximal effect; % of control where 0% means no effect; nearly all actives have a fitted effect of over 50% in size
ATXN viability: reduces viability in counter-screen for ATXN expression inhibitors; 0.49% of 400,000 active; S2 cells (HEK-293 line with an ATXN2-luciferase reporter) viability, CellTiter-Fluor protease fluorescence, 24 h; Potency, µM (highest dose often 56.7 µM), most hits filed as cytotoxic; also: potency is read from the fitted curve at half-maximal effect; nearly all actives have a fitted effect of over 40% in size
Active calls of the source: *; i = inactive; ? = inconclusive; nt = no result given; [ ] = remark or other dose. The list is not random: actives were taken first. Their share in the collection is about 7.1%. Unless noted, calls follow the shape of the dose curve; as a rule, active = well fitted curve in the direction sought with a large enough effect; inconclusive = small, poorly fitted or top-dose-only effect, or another doubt; inactive = no such curve, though single readings can be large; an effect the other way counts as inactive or inconclusive.

SMILES	IL1B secr inh	PINK1 modulator	ATXN2 expr inh	SW480 rereplic	MCF10A rerep	ATXN viability
C[C@]12CC[C@@H]3c4ccc(O)cc4CC[C@H]3[C@H]1CC[C@H]2O	nt	nt	-17.1%	nt	nt	nt
CCOc1ccc(C(=O)NCCc2csc(-c3cccnc3)n2)cc1	nt	0.1%	2.2%	nt	nt	?
CC(=O)N1CCc2c(sc(NC(=O)C3CCN(S(=O)(=O)c4cccs4)CC3)c2C(N)=O)C1	-20.1	3.7%	-0.2%	-366.0%	-11.1%	i
CN(C)S(=O)(=O)c1ccc(Cl)c(NC(=O)CSc2nc3c(cc2C#N)C(=O)CC(C)(C)C3)c1	-6.3	3.7%	-15.0%	?	2.91µM*	i
CCC(=O)N1CCCc2cc(S(=O)(=O)N3CCC(C(=O)Nc4ccccc4CC)CC3)ccc21	nt	4.1%	0.0%	nt	nt	i
Cc1ncc(CN2CCCC(C(=O)Nc3ccc(-c4cccc(F)c4)cc3)C2)n1C (centres undefined)	?	-2.0%	?	?	23.1µM*	i
Nc1c(C(=O)NC2CCCC2)c2nc3ccccc3nc2n1/N=C/c1ccco1	-14.6	7.2%	-5.4%	1.46µM*	?	i
CCOC(=O)c1[nH]c(C)c(C(=O)Nc2ccccc2C)c1C	-5.1	2.8%	-0.3%	?	3.66µM*	i
CCOC(=O)C1=C(C)NC2=C(C(=O)CC(c3cccs3)C2)C1c1cccs1 (centres undefined)	?	5.0%	-19.8%	?	20µM*	?
O=C(Cc1ccccc1)Nc1cccc([N+](=O)[O-])c1	-15.2	2.3%	2.5%	-1.6%	-10.2%	i
CCc1ccc(NC(=O)CSC2=Nc3ccccc3C3=NC(CCC(=O)NCc4cccs4)C(=O)N23)cc1 (centres undefined)	nt	0.4%	nt	nt	nt	nt
Cn1c(-c2c(N)n(C3CCCC3)c3nc4ccccc4nc23)nc2ccccc21	-5.5	?	-19.3%	11.6µM*	5.17µM*	nt
COC(=O)[C@@H]1CCCN1Cc1ccc2c(c1)CN(Cc1cccc(Cl)c1)CCO2	nt	-0.3%	nt	nt	nt	i
O=C(CSc1nc(Nc2ccccc2)nc(N2CCOCC2)n1)N1CCc2ccccc21	2.2	5.4%	-3.9%	?	?	i
O=S(=O)(c1ccc(-n2cnnn2)cc1)N1CCN(c2cccc(Cl)c2)CC1	nt	-0.5%	nt	nt	nt	nt
CCOC(=O)C(C)Sc1nnc2ccc3ccccc3n12 (centres undefined)	nt	0.3%	nt	nt	nt	nt
CCC1(C)Cc2c(sc3nnn(CC(=O)Nc4ccc(C)cc4)c(=O)c23)CO1 (centres undefined)	13.6	10µM*	-3.5%	18.8%	22.7%	i
CC(=O)Nc1cccc(-c2cc(C)c3cc4c(cc3n2)OCO4)c1	-50.9*	2.2%	35.0%	-0.8%	15.5%	i
Cc1onc(-c2ccccc2)c1C(=O)N/N=C/c1cc(Br)c(Br)o1	-93.1*	0.4%	-26.8%	9.5%	?	i
CN1CCc2c(sc(NC(=O)c3ccc(S(=O)(=O)N4CCOCC4)cc3)c2C(N)=O)C1	9.7	-0.8%	-6.0%	1.6%	2.1%	i
Oc1ccccc1C1C=C(c2ccc3c(c2)OCO3)NC(c2c(F)cccc2Cl)N1 (centres undefined)	nt	1.8%	nt	nt	nt	nt
CCOc1ccc(-n2cc(-c3ccccc3)c3c(NCCc4ccccc4)ncnc32)cc1	nt	2.0%	nt	nt	nt	nt
Cc1ccc(S(=O)(=O)Nc2ccc3cn[nH]c3c2)c(C)c1	42.1	-1.2%	-9.3%	16.4µM*	15.6%	i
CC(=O)c1cccc(-c2csc3ncnc(Sc4nnnn4C)c23)c1	nt	2.5%	6.31µM*	nt	nt	7.94µM*
COc1cc(/C=C(\C#N)c2nc(-c3cc4ccccc4oc3=O)cs2)ccc1O	23.2	6.5%	0.3%	-4.2%	0.92µM*	i
SMILES	IL1B secr inh	PINK1 modulator	ATXN2 expr inh	SW480 rereplic	MCF10A rerep	ATXN viability
Cc1cccc(C)c1N=Nc1c(C)cc(O)cc1C	-89.3*	-2.1%	-48.7%	?	?	?
Cc1nc2n(c(=O)c1CCN1CCC(c3noc4cc(F)ccc34)CC1)CCC[C@@H]2O	nt	0.4%	nt	nt	nt	nt
C[C@H]1CN([C@@H](C)CO)C(=O)Cc2cc(NC(=O)CCC(F)(F)F)ccc2O[C@H]1CN(C)S(C)(=O)=O	14.1	-0.4%	2.7%	2.3%	2.4%	i
COc1cc(C)c(CN2CCc3nnc(C(C)NC(=O)c4cc(F)ccc4F)n3CC2)cc1C (centres undefined)	nt	0.0%	nt	nt	nt	i
O=C(Cn1cnc2sc3c(c2c1=O)CCCC3)NCC(=O)Nc1c(F)cccc1F	10.9	-0.2%	21.7%	16.4µM*	-2.8%	i
CC(C)Cc1nc2cc(NS(=O)(=O)N(C)C)cc(C(=O)N3CCOCC3)c2n1C	nt	-0.5%	nt	nt	nt	i
O=C(CN(c1ccc(F)cc1)S(=O)(=O)c1ccccc1)NCCSC1CCCCC1	-58.9*	?	-4.9%	4.3%	14.4%	i
COc1ccc(C2(C(=O)N3CCC(n4nc(-c5ccccc5)oc4=O)CC3)CC2)cc1	8.6	1.8%	-7.6%	-18.7%	4.7%	i
COC(=O)Cn1cc(C(=O)C2CC2)c2ccccc21	-89.1*	0.1%	-6.3%	-1.3%	-1.2%	i
COc1c(Cl)cnn(-c2ccc(C)cc2)c1=O	-24.9	?	1.5%	?	?	i
CCOP1(=O)OCC2OC(n3cnc4c(N)ncnc43)C(O)C2O1 (centres undefined)	nt	-1.1%	-14.7%	-17.5%	14.6µM*	i
O=C(/C=C/c1cccc(Br)c1)c1ccc2c(c1)OCO2	-104.0*	-1.6%	-1.6%	?	?	?
Cc1[nH]n(-c2ncc(-c3ccccc3)s2)c(=O)c1C(c1ccc(Cl)cc1)C(C#N)C#N (centres undefined)	-63.6*	3.6%	-4.1%	-0.5%	18.5%	?
COCCNc1nc(-c2ccccc2F)c2sc(-c3ccccc3)cc2n1	?	2.9%	-21.8%	nt	nt	i
COc1cc(-c2noc(CN3CCN(c4cccc(Cl)c4)CC3)n2)cc(OC)c1OC	nt	-0.2%	2.4%	nt	nt	i
CCN1CCN(C(=O)c2ccc3c(c2)N(Cc2ccc(Cl)cc2)C(=O)c2ccccc2S3=O)CC1 (centres undefined)	nt	0.1%	-13.8%	nt	nt	i
Cc1ccc(SC2=C(Sc3ccc(C)cc3)C(=O)c3ccccc3C2=O)cc1	-73.8*	?	?	8.2µM*	3.26µM*	nt
CC(C)(C)C(=O)N1CCN(c2ccc(NC(=O)c3ccc4c(c3)OCCO4)cc2)CC1	-76.9*	3.3%	?	-18.7%	?	i
CCn1cc(C(=O)Nc2ccc(C(C)C)cc2)c2cc(OC)c(OC)cc2c1=O	nt	5.3%	-4.5%	nt	nt	i
O=C(NCc1cccs1)c1ccc2ccccc2n1	-13.8	-1.2%	16.8%	-8.2%	-2.6%	i
Cc1c(CC(=O)NCc2ccc(F)cc2)c(=O)oc2cc(O)c(Cl)cc12	nt	-0.3%	nt	nt	nt	nt

Source: PubChem BioAssay
